From PubChem BioAssay
Activity calls are given as the source filed them.

Columns and labels:
[1] = binders of probe aFSTL3 on microarray, primary screen, stem cell growth factor project, biochemical, small-molecule microarray, fluorescence 635/667 (AID 1064); conditions: higher = more signal;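 also: measures binding of the biotinylated anti-FSTL3 antibody to printed compounds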
[2] = binders from COS7 lysate, DM2A8 probe, primary screen, torsin A project, cell lysate, small-molecule microarray, fluorescence 635/667 (AID 1065); conditions: higher = more signal, COS7 lysate expressing mutant human TOR1A
[3] = binders of probe aFGF2 on microarray, primary screen, stem cell growth factor project, biochemical, small-molecule microarray, fluorescence 635/667 (AID 1067); conditions: higher = more signal;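 also: measures binding of biotinylated aFGF2 protein to printed compounds on slides; z-score merges feature fluorescence and signal-to-noise across triplicate slides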
[4] = binders of probe aFGF10 on microarray, primary screen, stem cell growth factor project, biochemical, small-molecule microarray, fluorescence 635/667 (AID 1071); conditions: higher = more signal;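 also: score merges 667 nm spot intensity and signal to noise from triplicate slides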
[5] = target: Neurogenic locus notch homolog protein 2 (Homo sapiens) (UniProt Q04721); assay: Notch2 binders on small-molecule microarrays, primary screen, biochemical, small-molecule microarray, 635 nm fluorescence, stem cell growth factors (AID 1073); conditions: Notch2 binding, higher = more signal
[6] = target: Pro-neuregulin-1, membrane-bound isoform (Homo sapiens) (UniProt Q02297); assay: NRG1 binders on small-molecule microarrays, primary screen, psychiatric disease protein project, biochemical, small-molecule microarray, fluorescence 635/667 (AID 1075); conditions: NRG1 binding, 635 nm fluorescence, higher = more signal;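 also: score combines 667 nm spot fluorescence with signal to noise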
[7] = tested on: Neuregulin-1 EGF-like domain; assay: binders of neuregulin-1 EGF-like domain, primary screen, biochemical, small-molecule microarray, 635 nm fluorescence (AID 1081); conditions: small-molecule microarray binding, higher = more signal;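 also: binding of the protein to compounds printed on small-molecule microarray slides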
[8] = FRG1 promoter luciferase signal modulators, primary screen, FRG1 inhibition for FSHD, cell-based, C2C12 myotubes, firefly/Renilla luciferase, luminescence (AID 1084); conditions: higher = more signal, called active from +8 up or from −8 down
[9] = binders of probe aFST on microarray, primary screen, stem cell growth factor project, biochemical, small-molecule microarray, fluorescence 635/667 (AID 1086); conditions: higher = more signal;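 also: score merges 667 nm fluorescence with signal-to-noise of each printed compound spot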
[10] = binders of probe aHhip on microarray, primary screen, stem cell growth factor project, biochemical, small-molecule microarray, fluorescence 635/667 (AID 1087); conditions: higher = more signal;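 also: score merges spot fluorescence at 667nm with spot signal to noise ratio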

Sequence of Neurogenic locus notch homolog protein 2 (Homo sapiens) (Q04721 whole entry, looked up, canonical isoform): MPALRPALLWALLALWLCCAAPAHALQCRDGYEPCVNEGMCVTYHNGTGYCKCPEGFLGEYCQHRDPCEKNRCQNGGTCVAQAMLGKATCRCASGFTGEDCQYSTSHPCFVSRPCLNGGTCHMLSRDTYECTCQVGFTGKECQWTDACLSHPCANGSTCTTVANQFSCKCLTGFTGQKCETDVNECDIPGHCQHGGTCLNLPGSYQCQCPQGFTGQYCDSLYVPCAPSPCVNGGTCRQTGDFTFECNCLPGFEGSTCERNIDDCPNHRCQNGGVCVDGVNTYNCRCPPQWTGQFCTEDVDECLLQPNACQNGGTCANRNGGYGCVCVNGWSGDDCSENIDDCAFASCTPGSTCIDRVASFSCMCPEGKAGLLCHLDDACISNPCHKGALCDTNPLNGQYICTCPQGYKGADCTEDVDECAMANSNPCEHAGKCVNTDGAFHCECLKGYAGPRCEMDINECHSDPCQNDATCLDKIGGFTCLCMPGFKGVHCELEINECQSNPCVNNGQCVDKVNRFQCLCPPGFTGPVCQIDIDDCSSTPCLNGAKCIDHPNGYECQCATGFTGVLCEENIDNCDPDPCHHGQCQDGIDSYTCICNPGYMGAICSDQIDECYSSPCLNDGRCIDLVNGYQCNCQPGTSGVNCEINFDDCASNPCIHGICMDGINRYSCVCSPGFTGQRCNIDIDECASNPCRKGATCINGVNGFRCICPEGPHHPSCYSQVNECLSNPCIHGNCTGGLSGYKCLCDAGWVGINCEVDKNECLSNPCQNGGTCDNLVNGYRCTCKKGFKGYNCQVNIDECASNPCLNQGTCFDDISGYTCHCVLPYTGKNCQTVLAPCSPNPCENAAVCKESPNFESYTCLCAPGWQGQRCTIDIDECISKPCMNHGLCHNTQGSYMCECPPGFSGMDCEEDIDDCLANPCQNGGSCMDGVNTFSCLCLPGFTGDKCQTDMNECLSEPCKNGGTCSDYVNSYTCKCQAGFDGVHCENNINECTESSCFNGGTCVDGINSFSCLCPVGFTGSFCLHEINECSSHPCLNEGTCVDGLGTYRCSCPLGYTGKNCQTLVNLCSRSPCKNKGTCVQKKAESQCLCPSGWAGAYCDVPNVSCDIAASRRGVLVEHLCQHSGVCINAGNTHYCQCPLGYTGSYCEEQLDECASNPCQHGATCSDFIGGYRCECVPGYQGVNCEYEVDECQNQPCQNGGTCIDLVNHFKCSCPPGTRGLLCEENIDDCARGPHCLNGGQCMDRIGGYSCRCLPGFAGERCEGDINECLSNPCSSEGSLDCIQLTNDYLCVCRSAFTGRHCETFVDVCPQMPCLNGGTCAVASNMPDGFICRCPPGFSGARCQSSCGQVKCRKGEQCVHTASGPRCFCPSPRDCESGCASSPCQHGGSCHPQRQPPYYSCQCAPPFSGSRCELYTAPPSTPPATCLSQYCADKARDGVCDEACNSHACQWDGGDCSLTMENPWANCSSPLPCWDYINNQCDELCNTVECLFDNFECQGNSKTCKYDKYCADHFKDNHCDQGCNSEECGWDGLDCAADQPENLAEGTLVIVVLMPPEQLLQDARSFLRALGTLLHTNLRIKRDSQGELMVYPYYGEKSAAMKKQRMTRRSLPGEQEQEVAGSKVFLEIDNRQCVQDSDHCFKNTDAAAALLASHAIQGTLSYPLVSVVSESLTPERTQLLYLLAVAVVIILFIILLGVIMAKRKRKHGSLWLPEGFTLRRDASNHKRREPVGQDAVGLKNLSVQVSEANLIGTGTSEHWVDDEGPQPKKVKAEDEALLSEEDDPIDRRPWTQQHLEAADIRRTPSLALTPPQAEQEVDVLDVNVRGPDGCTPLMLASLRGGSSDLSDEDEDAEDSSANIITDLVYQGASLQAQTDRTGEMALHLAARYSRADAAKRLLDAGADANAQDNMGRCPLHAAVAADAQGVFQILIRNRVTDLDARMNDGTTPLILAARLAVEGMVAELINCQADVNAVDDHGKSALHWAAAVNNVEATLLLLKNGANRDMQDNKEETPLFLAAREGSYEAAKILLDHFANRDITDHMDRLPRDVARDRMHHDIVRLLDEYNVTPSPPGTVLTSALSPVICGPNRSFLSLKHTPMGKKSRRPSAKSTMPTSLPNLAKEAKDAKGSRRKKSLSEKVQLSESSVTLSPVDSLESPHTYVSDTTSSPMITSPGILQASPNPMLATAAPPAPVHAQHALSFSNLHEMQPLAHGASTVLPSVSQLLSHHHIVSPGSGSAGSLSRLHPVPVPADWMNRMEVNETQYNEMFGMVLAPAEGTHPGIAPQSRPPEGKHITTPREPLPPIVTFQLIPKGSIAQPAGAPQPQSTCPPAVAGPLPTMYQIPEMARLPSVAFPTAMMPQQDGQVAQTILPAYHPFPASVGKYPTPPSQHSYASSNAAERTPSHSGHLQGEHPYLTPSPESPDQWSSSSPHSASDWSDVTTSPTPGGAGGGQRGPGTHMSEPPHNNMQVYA
Sequence of Pro-neuregulin-1, membrane-bound isoform (Homo sapiens) (Q02297 whole entry, looked up, the tested form may be a part, canonical isoform): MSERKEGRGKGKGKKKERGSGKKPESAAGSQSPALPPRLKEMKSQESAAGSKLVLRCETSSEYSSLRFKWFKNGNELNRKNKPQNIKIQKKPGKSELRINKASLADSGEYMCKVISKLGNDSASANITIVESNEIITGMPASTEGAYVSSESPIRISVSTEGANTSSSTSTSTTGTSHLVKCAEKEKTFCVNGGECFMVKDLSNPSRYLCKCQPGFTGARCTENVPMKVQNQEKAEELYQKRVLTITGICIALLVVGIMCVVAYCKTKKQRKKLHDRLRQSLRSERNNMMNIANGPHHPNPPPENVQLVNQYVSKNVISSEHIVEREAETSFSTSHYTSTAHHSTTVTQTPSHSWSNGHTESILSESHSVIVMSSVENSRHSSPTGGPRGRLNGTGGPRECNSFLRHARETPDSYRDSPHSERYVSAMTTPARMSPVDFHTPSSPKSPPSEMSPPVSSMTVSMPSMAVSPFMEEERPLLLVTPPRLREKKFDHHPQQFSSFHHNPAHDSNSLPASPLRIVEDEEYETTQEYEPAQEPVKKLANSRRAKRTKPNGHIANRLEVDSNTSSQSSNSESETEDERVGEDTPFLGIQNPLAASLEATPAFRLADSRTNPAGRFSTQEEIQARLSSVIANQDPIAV

Compound | composite z-score [1] | composite z-score [2] | composite z-score [3] | composite z-score [4] | composite z-score [5] | composite z-score [6] | composite z-score [7] | z-score [8] | composite z-score [9] | composite z-score [10]
C=CCOC(=O)[C@H]1[C@@H]2C(=O)O[C@@H](c3ccccc3)[C@@H](c3ccccc3)N2[C@@H](c2ccc(OCCOC(=O)[C@@H]3C[C@@H]4C(=O)N[C@@H](CCCCNC(C)=O)C(=O)N4[C@@H]3c3cccc(OCCO)c3)cc2)[C@]12C(=O)Nc1ccccc12 | 0.125 | 1.67 | -0.024 | 0.489 | 0.717 | 1.19 | 1.3 | 1.26 (inactive) | 0.324 | -0.0994
O=C1NC(=O)C2C1C=CC(C(O)c1ccc([N+](=O)[O-])cc1)N2Nc1ccccn1 (stereo not given) | 0.0895 | -0.0755 | -0.0442 | 0.0525 | 0.864 | 0.441 | 0.554 | 0.484 (inactive) | -0.16 | -0.0074
CCOC(=O)C1=CCC(c2cc3ccccc3[nH]2)N(CCN2CC(C(=O)OCC)=CCC2c2cc3ccccc3[nH]2)C1 (stereo not given) | -0.0107 | -0.75 | -0.0216 | 0.433 | 1.06 | 1.82 | 1.32 | 2.57 (inactive) | 0.74 | -0.361
CC(C)=CCCC=C(C)C(O)C1C=CC2C(=O)N(c3ccccc3)C(=O)C2N1Nc1ccc(C#N)cc1 (stereo not given) | 0.314 | 0.146 | 0.126 | 0.178 | 1.51 | 1.93 | 1.23 | -1.36 (inactive) | 0.257 | -0.382
O=C1[C@H]2C=C(I)[C@H](C[C@@H]2OCCCCCCO)[C@@]12CO2 | -0.123 | 0.249 | -0.169 | 0.0956 | 1.01 | -0.715 | -0.175 | 0.622 (inactive) | -0.132 | -0.183
O=C(NCCN1CCOCC1)[C@@H]1c2ccccc2C(=O)N(Cc2ccc(OC(F)(F)F)cc2)[C@H]1c1ccc(CO)cc1 | 0.224 | 0.751 | -0.0531 | -0.315 | 0.0161 | -0.181 | 0.569 | -1.39 (inactive) | -0.236 | -0.0645
CN1C(=O)C2C(C1=O)C1C=C(CCCO)C2C(C2CC2)N1Cc1cccc(OC(F)(F)F)c1 (stereo not given) | -0.143 | -0.122 | -0.13 | -0.203 | -0.254 | 2 | 1.3 | -0.688 (inactive) | 0.0794 | -0.242
COC(=O)[C@@]1(Cc2ccccc2)[C@H]2c3cc(C(=O)N4CCCC4)n(Cc4ccc(OC)c(OC)c4)c3C[C@H]2CN1C(=O)c1ccccc1 | 0.439 | 0.411 | 0.141 | 0.605 | 1.77 | 2.16 | 1.4 | 0.626 (inactive) | 1.88 | 0.857
N#Cc1ccc(-c2cccc(=O)o2)cc1 | -0.5 | 0.316 | -0.103 | 0.248 | 0.601 | 0.114 | 0.678 | 0.563 (inactive) | 0.445 | -0.166
CC(C)C(=C=CC[C@H](O)c1ccccc1OCCO)C[C@H](O)COCc1ccccc1 | -0.322 | -0.0849 | -0.136 | 0.483 | -0.284 | 0.294 | 0.767 | -0.843 (inactive) | -0.064 | -0.0994
COc1ccc([Si](C)(C)[C@@H]2[C@@H](CC(=O)N(CCO)Cc3ccccc3)O[C@]3(C(=O)N(Cc4ccc(I)cc4)c4ccccc43)[C@H]2C)cc1 | 0.44 | 1.2 | -0.0403 | 0.0554 | 0.512 | 0.136 | 0.83 | -2.04 (inactive) | 0.621 | 1
COCCCNC(=O)[C@@]1(CCS(=O)(=O)c2ccccc2)COC(c2ccc(OCCCO)cc2)=N1 | 1.79 | 1.68 | 0.0177 | 0.529 | 0.874 | 2.3 | 1.28 | -1.24 (inactive) | 1.1 | -0.0296
Cc1ccc(S[C@]2(C(=O)NC(C)C)CC(=O)N(C3CCCCC3)[C@@H]2c2ccc(CO)cc2I)cc1 | -0.183 | 2.15 | -0.0257 | 0.308 | 0.777 | 0.897 | 1.33 | -4.76 (inactive) | 0.276 | -0.399
C=CCN1C(=O)[C@]2(O[C@H](CCn3cc([C@H](O)c4ccccc4)nn3)[C@@H]([Si](C)(C)c3ccc(OC)cc3)[C@@H]2C)c2cc(NC(=O)c3ccc(OC)cc3)ccc21 | -0.255 | 0.39 | -0.112 | 0.141 | 0.603 | 0.0976 | 0.519 | -2.62 (inactive) | 0.0019 | 0.0722
COc1ccc(C(O)C2C=CC3C(=O)N(c4ccccc4)C(=O)C3N2Nc2ccc(C#N)cc2)cc1OCc1ccccc1 (stereo not given) | 1.98 | 1.55 | 0.19 | 0.472 | 1.34 | 2.02 | 0.823 | 0.686 (inactive) | 1.09 | 0.0053
C[C@@H]1ON(c2ccccc2)[C@H](c2ccccc2)[C@H]1C(=O)O | -0.0301 | 0.112 | -0.085 | 0.364 | 0.0812 | -0.515 | -0.198 | -0.313 (inactive) | -0.0817 | 0.289
Cc1ccc(S[C@]2(C(=O)NCCCN(C)C)CC(=O)N(Cc3ccccc3C(F)(F)F)[C@@H]2c2ccc(CO)cc2I)cc1 | -0.73 | -0.0283 | -0.21 | -0.211 | -0.733 | 1.51 | 1.13 | 0.241 (inactive) | 0.216 | -0.54

Compound | composite z-score [1] | composite z-score [2] | composite z-score [3] | composite z-score [4] | composite z-score [5] | composite z-score [6] | composite z-score [7] | z-score [8] | composite z-score [9] | composite z-score [10]
COCCCN1C(=O)[C@@]2(c3ccc([N+](=O)[O-])cc3)CC(=O)N(CC34CC5CC(CC(C5)C3)C4)[C@@H]2c2ccc(CO)cc21 | -0.145 | -0.104 | -0.0952 | 0.0256 | -0.345 | 0.0024 | 1.05 | -0.748 (inactive) | -0.19 | 0.312
C=CCN1Cc2ccccc2[C@H]2OC(c3ccc(OCCCO)cc3)=N[C@@]2(CCS(=O)(=O)c2ccccc2)C1=O | 1.14 | 0.852 | 0.0814 | 0.201 | 1.47 | 1.61 | 1.35 | -0.908 (inactive) | 0.932 | -0.226
NC(=O)N1C(=O)C2C(C1=O)C1C=C(CCCO)C2C(C2CC2)N1Cc1sc2ccccc2c1Cl (stereo not given) | -0.4 | 1.09 | 0.0397 | 1.27 | 0.481 | 1.45 | 1.21 | 0.906 (inactive) | 0.115 | -0.134
O=C1C=C(c2ccccc2)C(=O)C2=C1CC([C@H]1Oc3ccccc3S(=O)(=O)N3CCC[C@@H]13)=CC2 | -0.415 | -0.618 | -0.119 | -0.0024 | -0.103 | 0.0032 | -0.702 | -0.7 (inactive) | 1.49 | -0.0296
CN(C)C(=O)[C@]1(Cc2ccccc2)N=C(c2ccc(OCCCO)cc2)O[C@@H]1c1ccccc1CN=[N+]=[N-] | -0.106 | 1.31 | -0.0465 | 1.18 | 1.62 | 1.33 | 1.22 | -0.783 (inactive) | 0.879 | -0.126
C=CCC(OC(C)=O)[C@@H]1[C@@H](N(Cc2ccc(-c3ccccc3)cc2)C(=O)c2cccc3ccccc23)c2cc(OCCCO)ccc2N1C(=O)Cc1ccc(OC)cc1 (stereo not given in full) | 0.0714 | -0.205 | -0.108 | -0.234 | -0.559 | -0.229 | -0.757 | -0.72 (inactive) | 0.165 | 3.52
CN1C(=O)C2C=CC(C(O)c3ccc(-c4ccccc4)s3)N(NC(=O)OC(C)(C)C)C2C1=O (stereo not given) | 0.905 | 0.286 | -0.229 | 0.419 | 1.58 | 1.88 | 1.21 | 0.392 (inactive) | 0.913 | -0.0618
COCCOC(=O)N1C(=O)[C@@]2(c3cc(C#CCCO)ccc31)[C@H](C(N)=O)[C@H]1C(=O)O[C@H](c3ccccc3)[C@H](c3ccccc3)N1[C@@H]2c1ccccc1OCCO | -0.352 | 0.755 | -0.0579 | 0.658 | 1.11 | 1.43 | 1.19 | -0.96 (inactive) | 0.52 | 0.219
COC(=O)[C@@]1(Cc2ccc(OC)cc2)[C@H]2c3cc(C(=O)N4CCCC4)n(Cc4c(CO)[nH]cc(C)c4=O)c3C[C@H]2CN1C(=O)c1ccccc1 | 0.0744 | 0.31 | -0.06 | 0.505 | 1.57 | 1.11 | 0.802 | -1.02 (inactive) | 0.829 | 0.0302
O=C1O[C@H](c2ccccc2)[C@H](c2ccccc2)N2[C@H]1[C@@H](C(=O)O)[C@]1(C(=O)Nc3ccc(C#CCCO)cc31)[C@H]2c1ccc(OCCO)cc1 | 0.282 | 1.12 | -0.12 | 0.826 | 0.89 | 1.86 | 1.28 | -0.708 (inactive) | 0.101 | 0.189
COC(=O)[C@@]1(Cc2ccc(F)cc2)[C@H]2c3cc(C(=O)N4CCCC4)n(Cc4ccccn4)c3C[C@H]2CN1C(=O)c1ccccc1 | 0.116 | -0.89 | 0.272 | 1.22 | 1.71 | 1.29 | 1.4 | 0.755 (inactive) | 0.987 | 0.685
O=C(NC1CC1)[C@@H]1c2ccccc2C(=O)N(Cc2cc(C(F)(F)F)cc(C(F)(F)F)c2)[C@H]1c1ccc(CO)cc1 | -0.758 | 0.332 | -0.223 | 0.0757 | -0.134 | 1.4 | 1.36 | 0.102 (inactive) | -0.131 | -0.863
O=C(NCc1ccc(F)cc1)[C@H]1C[C@H]2C(=O)N3CCC[C@H]3C(=O)N2[C@H]1c1ccc(O)cc1 | 0.883 | -0.554 | -0.195 | -0.216 | -0.428 | 0.192 | 0.49 | -0.29 (inactive) | -0.819 | -0.0772
O=C(NCC(O)CO)[C@@]1(CCS(=O)(=O)c2ccccc2)N=C(c2ccc(OCCCO)cc2)O[C@H]1c1ccccc1 (stereo not given in full) | 0.715 | 0.965 | 0.123 | 0.223 | 0.429 | 1.96 | 1.33 | 2.37 (inactive) | 0.544 | 0.0302
COC(=O)[C@H](Cc1ccccc1)N1CC2=CCCC=C[C@@H]2[C@H]1[C@H](O)Cc1ccccc1 | -0.22 | 0.0803 | -0.103 | 0.311 | -0.0146 | 0.112 | 0.667 | 0.569 (inactive) | 0.0599 | -0.0427
C=CCC(OC(C)=O)[C@@H]1[C@@H](N(Cc2cc3ccccc3o2)C(=O)Cc2ccc(OC)cc2)c2cc(OCCCO)ccc2N1C(=O)c1ccc2ccccc2n1 (stereo not given in full) | -0.0558 | -0.24 | 0.0372 | 0.176 | 0.0554 | -0.251 | -0.0159 | 0.544 (inactive) | 0.271 | 0.12
